# D2 ag-1: HTS Assay for Allosteric Agonists of the Human D2 Dopamine Receptor: Primary Screen for Agonists. 0.53% of 340,000 active. activation, % at 2 µM. D(2) dopamine receptor (Homo sapiens), P14416. HEK293 T-REx D2 cells, calcium flux agonist mode;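 active = activation over 3 SD above normal in the single-dose calcium agonist read, cut at about 30% in these data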; also: 0% is about no effect
# Target sequence (P14416 whole entry, looked up): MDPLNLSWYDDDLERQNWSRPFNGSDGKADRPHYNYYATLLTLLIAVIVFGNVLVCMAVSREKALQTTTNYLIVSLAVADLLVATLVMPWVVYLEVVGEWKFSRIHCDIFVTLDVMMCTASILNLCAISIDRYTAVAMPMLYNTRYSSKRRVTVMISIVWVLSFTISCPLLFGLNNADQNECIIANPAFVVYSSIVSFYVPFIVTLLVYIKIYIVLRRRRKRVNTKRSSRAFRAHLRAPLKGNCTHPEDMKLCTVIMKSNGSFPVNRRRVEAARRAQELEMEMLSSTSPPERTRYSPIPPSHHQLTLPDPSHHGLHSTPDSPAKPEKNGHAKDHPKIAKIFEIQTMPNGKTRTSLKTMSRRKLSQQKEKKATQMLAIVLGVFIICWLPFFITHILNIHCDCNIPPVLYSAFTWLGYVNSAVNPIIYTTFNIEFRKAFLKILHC
#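 In this primary screen, compounds producing a positive calcium signal within 180 s of addition to tetracycline-induced, force-coupled HEK293 Trex D2 cells are flagged; cells are dye-loaded with a no-wash calcium kit beforehand.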
# D2 ag-2: Beta-Arrestin HTS for Positive Allosteric Modulators of the Human D2 Dopamine Receptor: Agonists | D(2) dopamine receptor (Homo sapiens), P14416 | DiscoveRx PathHunter D2 beta-arrestin, luminescence, 90 min; 100% = 57 uM dopamine signal | activation, % (no concentration beside the values) | 0.084% of 360,000 active; in the data active = activation above about 40%; inconclusive = between about 15% and that limit
#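 Agonist mode: compounds alone added to overnight-plated D2 PathHunter cells for 90 min at 37 C, with 57 uM final dopamine (EC100) defining full response. Beta-arrestin recruitment detected by chemiluminescent reagent, read after 1 h at ambient temperature.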
# D2 antag: HTS Assay for Allosteric Antagonists of the Human D2 Dopamine Receptor: Primary Screen for Antagonists. D(2) dopamine receptor (Homo sapiens), P14416. HEK293 TREx D2 cells, calcium flux, dopamine EC80. inhibition, % at 10 µM. 2% of 340,000 active; in the data active = inhibition above about 30%; inactive = below that, where a call was filed; also: 0% is about no effect
#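 Compounds are added to dye-loaded, induced HEK293 T-REx cells coupled to calcium release via D2; after a 3 min kinetic read an EC80 dopamine stimulus is given and fluorescence is recorded for 3 more min.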
# D2 PAM-1: Beta-Arrestin HTS for Positive Allosteric Modulators of the Human D2 Dopamine Receptor: Potentiators; potentiation, % (concentration not given with the values); AID 624464, 2012; DiscoveRx D2 beta-arrestin cells, luminescence, 90 min; 100% = 57 uM dopamine signal; 0.23% of 360,000 active; D(2) dopamine receptor (Homo sapiens), P14416; in the data active = potentiation above about 50%; inconclusive = mostly about 30% to 49%
#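 PathHunter D2 cells, attached overnight at 37 deg C, received compound in DMSO plus dopamine at EC20 (50 nM final) for 90 min at 37 deg C. Beta-arrestin recruitment was read as luminescence after 1 h with detection reagent at ambient temperature.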
# D2 PAM-2: HTS Assay for Positive Allosteric Modulators of the Human D2 Dopamine Receptor: Primary Screen for Potentiators; D(2) dopamine receptor (Homo sapiens), P14416; HEK293 T-REx D2, calcium flux, EC20 dopamine potentiation; potentiation, % at 10 µM; 0.34% of 340,000 active; AID 485347, 2010;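 active = potentiation over 3 SD above the plate norm, cut at about 30% in these data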; also: 0% is about no effect
#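 Potentiation of an EC20 dopamine calcium response measured kinetically over 180 s, after a preceding 180 s compound-only read flagging agonists. Cells: inducible Hek293 Trex D2 line, 4000/well, cultured overnight at 30 C before dye loading.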
# Starred values were filed as active, the others as inactive; u = inconclusive; x = no result given. Shown are actives, neighbours in structure and some others; about 2.4% of the full set was active somewhere.
SMILES,D2 ag-1,D2 ag-2,D2 antag,D2 PAM-1,D2 PAM-2
Cc1cc(NC(=O)C2CCN(S(=O)(=O)c3cccc4nsnc34)CC2)ccc1Br,-1.0,x,x,x,8.2
O=C(CN1CCN(c2ccccn2)CC1)Nc1ccccc1,0.9,6.2,31.4*,-10.5,8.0
COc1cc(C2N(c3ccccc3)CCN2c2ccccc2)ccc1OC(C)=O,0.0,-3.6,-23.6,6.0,14.7
CC(CN1c2ccccc2Sc2ccccc21)N(C)C (centres undefined),0.9,-6.0,54.1*,-17.2,-26.2
Cc1cccc(CNC(=O)CCCn2c(=O)c3cccn3c3ccc(F)cc32)c1,-0.5,x,x,x,6.4
O=C(O)c1ccc2c(c1)NC(=O)C(N1CCCC1)S2 (centres undefined),0.9,-1.6,9.7,-8.7,-10.6
CCN(CC)CC(O)COc1ccccc1C(=O)CCc1ccccc1 (centres undefined),0.4,1.2,-16.1,-18.9,-16.4
CCc1ccccc1NC(=O)Cn1cc2c(n1)CCC(C)C2 (centres undefined),0.2,x,x,x,0.5
COc1ccc(C(=O)OCC(=O)N2CCN(C(=O)c3ccco3)CC2)c(OC)c1OC,x,0.3,x,-6.8,x
COc1ccc(C(=O)c2ccc(OC)c(OC)c2)cc1OC,-0.2,-2.2,-6.6,-2.0,-7.6
CCOC(=O)c1c(C)oc2c1cc(NS(=O)(=O)c1ccc(C)cc1)c1ccccc12,-1.2,x,x,x,-10.6
CC(=O)C1=C(O)C(=O)N(c2ccc(Br)cn2)C1c1ccccc1[N+](=O)[O-] (centres undefined),0.8,-2.9,31.2*,-6.3,0.8
Cc1nn(CCC(=O)N2CCN(c3ccccc3)CC2)c(C)c1S(=O)(=O)N1CCCC1,-0.3,x,x,x,2.5
N#CC1(NC(=O)COC(=O)c2nc(Cl)c(Cl)c(N)c2Cl)CCCCC1,30.6*,5.9,-5.1,-8.4,-14.8
CC(C)(C)C1COc2ccccc2N1C(=O)c1ccccc1Cl (centres undefined),2.1,-11.7,-3.7,-0.9,10.8
CCOc1ccc(OCC)c(NC(=O)Cn2nc(CC)n3c(cc4sccc43)c2=O)c1,-0.4,x,x,x,-1.6
COc1cc(NC(=O)Cn2cnc(S(=O)(=O)N3CCOCC3)c2)cc(OC)c1OC,-0.7,-2.5,45.4*,-28.1,-7.3
O=C(CSc1nc(N2CCOCC2)nc(N2CCOCC2)n1)Nc1ccc(Cl)cc1Cl,0.7,-5.4,33.1*,-7.2,1.5
O=S(=O)(c1ccc(SCCO)nc1)N1CCCC1,1.1,-0.1,2.9,10.6,48.9*
Cc1ccc(C2CCN(C(=S)Nc3cccc(C)c3)C2)cc1 (centres undefined),-0.7,-2.7,8.3,-12.3,75.4*
O=C(NC1CC2CCCC(C1)N2Cc1ccc(F)cc1)c1ccc(F)cc1 (centres undefined),0.7,-8.9,75.3*,-74.9,-21.7
O=C(C1CCN(S(=O)(=O)Cc2ccccc2)CC1)N1CCN(c2ccccc2)CC1,0.1,x,x,x,10.8
O=C(COc1ccc2ccccc2c1)NNC(=O)c1ccccc1,1.9,-2.8,47.6*,-6.3,5.7
CCC1CCCN1Cn1cnc2c([nH]c3ccc(OC)cc32)c1=O (centres undefined),-1.0,1.7,-14.8,-21.5,35.1*
Cc1ccc(C(=O)N2CCC(C(=O)c3ccc(F)cc3)CC2)cc1,x,-2.4,x,-20.2,x
SMILES,D2 ag-1,D2 ag-2,D2 antag,D2 PAM-1,D2 PAM-2
CC(NC(=O)/C(C#N)=C/c1ccc(N2CCOCC2)cc1)c1ccccc1 (centres undefined),4.6,-3.5,2.5,-6.2,32.2*
COc1cc(CNCCCN2CCOCC2)cc(Br)c1OCC(=O)N1CCCCC1,0.0,-2.7,32.3*,-5.5,7.5
CCOC(=O)c1cc2occc2n1Cc1c(F)cccc1Cl,-0.2,-3.9,31.2*,-10.1,-3.0
O=C(CSc1n[nH]c(=O)[nH]c1=O)c1ccc(Cl)cc1Cl,0.1,-0.5,5.0,-2.2,16.4
O=C(Nc1ccc(Cl)cc1)C1CCN(c2nc3ccccc3n3cccc23)CC1,0.1,x,x,x,10.7
O=C(NNC(=O)c1ccc([N+](=O)[O-])cc1)c1ccc(NS(=O)(=O)c2cccs2)cc1,x,-5.9,x,-14.0,x
Cc1ccc(OCCN2CCOCC2)cc1C,-0.3,-0.5,-10.3,-13.4,-3.4
COc1ccc(N2CCN(C3(c4ccccc4)C(=O)c4ccccc4C3=O)CC2)cc1,-0.2,x,x,x,-5.9
Cc1cccc(CS(=O)(=O)Cc2ccc(C(=O)NCc3cccnc3)o2)c1,2.4,0.3,33.4*,-0.8,x
CCN(CC)c1ccc(CN(C(=O)Cc2coc3ccc(C)cc23)C2CCS(=O)(=O)C2)cc1 (centres undefined),-0.7,x,x,x,6.6
N/C(COc1ccc(Cl)cc1Cl)=N\O,1.1,-4.3,-7.1,-17.5,32.3*
CC(C)c1ccc(NC(=O)C2CCN(S(=O)(=O)c3ccc4c(c3)NC(=O)CO4)CC2)cc1,0.2,1.3,-4.4,-13.9,-14.4
CCOC(=O)CSc1nnc(NC(=O)c2cc([N+](=O)[O-])cc([N+](=O)[O-])c2)s1,0.1,9.2,2.1,63.4*,-1.3
Cc1ccccc1CSc1cn(CC(=O)N2CCCCCC2)c2ccccc12,x,x,x,x,-5.6
Oc1ccccc1C1Nc2cccc3cccc(c23)N1,0.7,13.1,-2.5,60.5*,20.4
NC(N)=NCCCC(NC(=O)c1ccccc1)C(=O)Nc1ccc([N+](=O)[O-])cc1 (centres undefined),-0.8,-5.1,75.2*,-4.6,-11.7
C=CCc1ccccc1OCCNCc1ccccc1,0.1,3.1,69.0*,-19.7,-11.6
CNc1nc(C)nc(N/N=C/c2ccccc2)n1,12.3,9.9,42.4*,-5.2,-1.9
COc1ccc(C(=O)Nc2cc3c(oc2=O)CCCC3=O)cc1,1.9,-5.7,10.4,-0.7,44.2*
COc1ccc(NC(=O)C2CCN(C(=O)Nc3ccccc3)CC2)cc1S(=O)(=O)N(C)C,1.0,-1.6,77.2*,-39.0,-30.2
Cc1ccc2c(=O)cc(C(=O)Nc3c(C(=O)c4ccc(F)cc4)oc4ccccc34)oc2c1C,0.1,x,x,x,-2.1
Cc1cccc(OCC(=O)Nc2ccc(OCc3cc(=O)n4cc(C)ccc4n3)cc2)c1,0.9,x,x,x,9.3

# Compound activity: PubChem, National Center for Advancing Translational Sciences (NCATS)
